Among the data in PubChem BioAssay (Tox21) are Potency and activation values, retold here.

For this experiment, the target named is Beta-2 adrenergic receptor (Homo sapiens) (UniProt P07550). Put plainly: Adrenergic beta2 receptor (ADRB2) small molecule agonists, cell-based qHTS assay (AID 1963593).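 Note: CHO cells stably overexpressing human ADRB2.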 A digest of the protocol: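 CHO cells stably over-expressing ADRB2 were plated overnight at 37C, then dosed with compounds plus a stimulation mix containing 100uM IBMX and 25uM Ro-20-1724 for 0.5hr at room temperature. cAMP was measured by HTRF competition, 1hr.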
(Quantitative high-throughput screening tests each substance at several concentrations.)

Results filed as inconclusive are left out. Entries that show only a call come without a potency. Unmarked numbers belong to inactive results. Active and inactive are the calls of the source. Calls come from the whole dose curve.

Sequence of Beta-2 adrenergic receptor (Homo sapiens) (P07550 whole entry, looked up): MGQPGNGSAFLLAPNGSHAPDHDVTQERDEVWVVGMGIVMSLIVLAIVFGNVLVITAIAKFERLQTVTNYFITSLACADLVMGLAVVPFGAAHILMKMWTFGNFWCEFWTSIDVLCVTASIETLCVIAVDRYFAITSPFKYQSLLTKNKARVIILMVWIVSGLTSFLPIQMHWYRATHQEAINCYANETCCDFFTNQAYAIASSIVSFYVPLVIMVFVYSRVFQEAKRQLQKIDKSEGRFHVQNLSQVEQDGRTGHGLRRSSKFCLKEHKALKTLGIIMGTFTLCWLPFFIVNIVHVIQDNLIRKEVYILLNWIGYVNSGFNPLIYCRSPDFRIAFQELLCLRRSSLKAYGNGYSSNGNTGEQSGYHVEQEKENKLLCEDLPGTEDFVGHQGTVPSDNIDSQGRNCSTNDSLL

With `CC(CC=O)CC(C)(C)C` (stereo not drawn), the Potency entry was “inactive”.
In the case of `O=Cc1ccc(F)cc1`, the Potency result is “inactive”.
Consider `NCc1ccc(S(N)(=O)=O)cc1`, for which the Potency entry is “inactive”.
`CCOC(=O)C(C)C(C)=O` (stereo not drawn): the Potency result is “inactive”.
Regarding `CN1[C@@H]2CC[C@H]1CC(NC(=O)n1c(=O)[nH]c3ccccc31)C2` (stereo partly drawn), the Potency result was “inactive”.
On the same count and under the same terms, the entry for `COc1cccc(OC)c1C(=O)O` is “inactive”; for `CCCCCC=O` it is “inactive”; for `NC(=O)c1ccc([N+](=O)[O-])cc1Cl` it is “inactive”.
With `CC(C)N=C(N)/N=C(\N)Nc1ccc(Cl)cc1`, the Potency result was “inactive”.
On the same count and under the same terms, then `C=CCOCC(CO)(COCC=C)COCC=C`, with “inactive”.
On the same count and under the same terms, the entry for `C[C@@H](O)[C@H]1C(=O)N2C(C(=O)O)=C(SCCN=CN)C[C@H]12` is “inactive”; for `O=S(=O)(O)CCCN1CCOCC1` it is “inactive”; for `Nc1ccc2c(S(=O)(=O)O)cccc2c1S(=O)(=O)O` it is “inactive”.
In the case of `CC1(C)C(=O)N(Br)C(=O)N1Cl`, the Potency entry is “inactive”.
With `CC1CC(O)CC(C)(C)C1` (stereo not drawn), the Potency result was “inactive”.
Turning to `CC(C)(C)c1nnc(NS(=O)(=O)c2ccc(N)cc2)s1`, the Potency result was “inactive”.
The same measure, in the same setting: the entry for `CC(CO)Oc1ccccc1` (stereo not drawn) is “inactive”.
On to `C[Si](C)=O`, for which the activation was 7.37% [at 8.39 µM].
Consider `O=C[O][Al]([O]C=O)[O]C=O`, for which the Potency entry is “inactive”.
In the case of `CCC(C)(C)CC`, the Potency result was “inactive”.
As to `CCCCCCCCCCCC[N+](C)(C)CCCS(=O)(=O)[O-]`, the Potency result is “inactive”.
For the compound `O=S(O)CO`, the Potency entry is “inactive”.
`CCCCCCc1ccc(-c2ccc(C#N)cc2)cc1`: the Potency entry is “inactive”.
As to `FC(F)(F)C(F)(F)C(F)(F)C(F)(F)C(F)(F)C(F)(F)CCI`, the Potency entry is “inactive”.
For the compound `COCC(O)CO` (stereo not drawn), the Potency result is “inactive”.
In the case of `C=CCCCCCCCCCCCC`, the Potency result was “inactive”.
Take `OCCN1CCNCC1`: the Potency result was “inactive”.
Same read-out and setting: then `CCOC(=O)c1cccc(N)c1`, with “inactive”; and `O=C1C=CC(=O)O1`, with “inactive”; and `O=C1CCC(=O)N1`, with “inactive”.
For the compound `CC12CCC(C1)C(C)(C)C2O` (stereo not drawn), the Potency entry is “inactive”.
For `CC(CCC(=O)O)C(=O)O` (stereo not drawn), the Potency result was “inactive”.
Still for that read-out and setting: the entry for `O=C1NCCN1CCO` is “inactive”.
Still for that read-out and setting: then `N#CC1(O)CCCCC1`, with “inactive”; and `CC(C)(C)OC=O`, with “inactive”; and `Clc1ccccc1-c1nc(-c2ccncc2)no1`, with “inactive”.
On to `CC(=O)N[C@H]1[C@H]([C@H](O)[C@H](O)CO)OC(C(=O)O)=C[C@@H]1N=C(N)N`, for which the Potency result is “inactive”.
With `COC(=O)c1cc(Cl)ccc1NS(=O)(=O)C(F)(F)F`, the Potency entry was “inactive”.
The same measure, in the same setting: then `CCCCOC(=O)[C@H](C)O`, with “inactive”; and `CC(=O)OCC(=O)Nc1cc(C#N)cc(NC(=O)COC(C)=O)c1Cl`, with “inactive”; and `CC(COC(=O)c1ccccc1)OC(=O)c1ccccc1` (stereo not drawn), with “inactive”.
Regarding `COc1cc(C)c(Cc2cnc(N)nc2N)cc1OC`, the Potency result is “inactive”.
The same measure, in the same setting: then `CCOCOCC`, with “inactive”; and `CCOCCOCCOCCO`, with “inactive”; and `ON(Cc1ccccc1)Cc1ccccc1`, with “inactive”.
Take `N#CCC(=O)O`: the Potency result was “inactive”.
`CC12CC3CC(C)(C1)CC(N)(C3)C2`: the Potency result is “inactive”.
Still for that read-out and setting: then `C#CC(C)(O)CC(C)C` (stereo not drawn), with “inactive”.
